The whole screen tested about 100,000 compounds, of which about 770 (0.77%) were called active. The list comes from a sample in which actives are over-represented; it also holds similar structures and randomly drawn compounds. Values without a mark were called inactive. Cut-off read from the data, not from the text of the source: active = inhibition above about 50%; inactive = the rest.

The test addresses Gag-Pol polyprotein (Human immunodeficiency virus type 1 group M subtype B (isolate HXB2)) (UniProt P04585). The experiment in a line: RNase H inhibition, HIV 1 Gag Pol polyprotein, FRET biochemical assay, screening (AID 372). The following applies: HIV-1 RT RNase H, FRET RNA/DNA substrate fluorescence; at 10 µM; active compounds read high.
For orientation: inhibition means the drop in the measured response relative to a control, in per cent. On to `O=C(/C=C/c1ccc2c(c1)OCO2)NCc1ccc(Cl)cc1Cl`, for which the inhibition is 11%.

As to `CC1=C(C(=O)Nc2ccc(C)c(Cl)c2)C(c2cccc([N+](=O)[O-])c2)NC(=O)N1` (stereo unspecified), the inhibition is 6%.

Consider `COc1cccc(/C=C2/SC(NC(C)=O)=NC2=O)c1OC`, for which the inhibition is 8%.

As to `O=C(COc1ccc(Br)cc1)Nc1ccc(F)cc1F`, the inhibition is 0%.

Consider `COc1ccc(NC(=O)c2ccc(CN3CCN(c4ccccc4)CC3)cc2)cc1`, for which the inhibition was 9%.

For the compound `Cc1ccccc1NC(=O)c1cc(S(=O)(=O)Nc2ccc(Br)cc2)ccc1Cl`, the inhibition is 10%.

As for `Cc1ccccc1CNS(=O)(=O)c1cccs1`, the inhibition was 0%.

For `CCCOC(=O)C1=C(C)NC(=O)NC1c1cccc2ccccc12` (stereo unspecified), the inhibition is 4%.

As to `Cc1ccc(-n2c(C)cc(/C=N/NC(N)=S)c2C)cc1`, the inhibition is 15%.

As to `CCN1C(=O)/C(=C\c2ccc(O)cc2O)SC1=S`, the inhibition was 70% (active).

As to `COc1ccc(/C=C2/Sc3ccccc3C2=O)cc1`, the inhibition is 5%.

For the compound `CCC(=O)Nc1ccc(NC(=S)NC(=O)c2cccc(F)c2)cc1`, the inhibition is 11%.

`O=C(NC(=S)Nc1ccc(-c2nc3ncccc3o2)cc1)c1cccc(F)c1`: the inhibition was 32%.

For the compound `O=C(/C=C/c1ccccc1)NC(=S)Nc1ccc(NC(=O)c2cccs2)cc1`, the inhibition was 62% (active).

Turning to `Cc1ccccc1C(=O)NNC(=S)Nc1ccccc1`, the inhibition was 7%.

Regarding `COc1cc(/C=C2\SC(N)=NC2=O)ccc1OCc1cccc2ccccc12`, the inhibition was 52% (active).

Consider `CCOC(=O)c1c(N)sc(C(=O)Nc2ccc(OC)cc2)c1C`, for which the inhibition was 9%.

Turning to `CCc1c(C)c2ccc(OCc3ccccc3)c(C)c2oc1=O`, the inhibition was 16%.

Regarding `CCOC(=O)N(Cc1ccccc1)C(C(=O)O)C(C(=O)O)N(Cc1ccccc1)C(=O)OCC` (stereo unspecified), the inhibition was 0%.

Turning to `O=C(/C=C/c1ccccc1)NC(=S)Nc1ccc(NC(=O)c2ccccc2)cc1`, the inhibition is 9%.

As for `CCOC(=O)C1=C(CC)OC(N)=C(C#N)C1c1cccs1` (stereo unspecified), the inhibition was 30%.

On to `Cc1cc(=O)oc2cc(OCC(=O)c3ccc(Cl)cc3)ccc12`, for which the inhibition is 19%.

Regarding `Cc1ccc(-n2c(O)c(/C=C3\C=Nc4ccccc43)c(=O)[nH]c2=S)cc1`, the inhibition is 15%.

Take `O=C(N/C(=C/c1cccc(Br)c1)C(=O)N1CCOCC1)c1ccccc1`: the inhibition was 5%.

With `COc1ccc(C=C2C(=O)NC(=S)NC2=O)cc1OC(=O)c1cccc2ccccc12`, the inhibition is 26%.

`CC(C)(C)c1ccc(C(C)(C)C)c(Oc2ccccc2)c1O`: the inhibition was 8%.

For the compound `COc1ccc(NC(=O)c2nn3c(C(F)(F)F)cc(-c4ccco4)nc3c2Cl)c(OC)c1`, the inhibition was 13%.

On to `Cc1ccc(NS(=O)(=O)c2cc(Cl)ccc2Cl)c(C)c1`, for which the inhibition is 20%.

Take `O=C(Cc1ccc(Cl)cc1)Nc1ccc2oc(-c3ccccc3Br)nc2c1`: the inhibition is 24%.

For `CC1=C(C(=O)Nc2ccc(Br)cc2)C(c2ccccc2)NC(=O)N1` (stereo unspecified), the inhibition is 18%.

For `COc1cccc(/C=C2/SC(=S)N(CCC(=O)Nc3nnc(C)s3)C2=O)c1`, the inhibition was 7%.

Regarding `NNC(=O)COc1cccc2ccccc12`, the inhibition was 1%.

For the compound `O=C(/C=C/c1ccc(-c2ccc(Cl)cc2)o1)c1ccccc1`, the inhibition was 20%.

In the case of `Clc1ccc(OCCOCCOc2cccc3cccnc23)c2ccccc12`, the inhibition was 45%.

Take `O=C(CSc1nc2ccccc2s1)Nc1ccc(Cl)cc1`: the inhibition is 37%.

For `O=C(Nc1ccc(O)cc1)c1ccc(N2C(=O)c3cccc([N+](=O)[O-])c3C2=O)cc1`, the inhibition was 3%.

Consider `O=C1C=C/C(=N\S(=O)(=O)c2ccccc2)C=C1Cl`, for which the inhibition was 19%.

As to `O=C(Nc1ccc2ccccc2c1)C1CCCCC1`, the inhibition is 2%.

With `C=CCN1C(=O)/C(=C\c2ccc(-c3ccc([N+](=O)[O-])cc3)o2)SC1=S`, the inhibition was 4%.

Regarding `Cc1ccc(-c2nc3ccccc3[nH]2)cc1NC(=O)/C=C\c1ccccc1`, the inhibition is 15%.

For `O=C(O)c1cccc(N2C(=O)c3ccc4c5c(ccc(c35)C2=O)CC4)c1`, the inhibition was 56% (active).

Take `COc1ccc(-c2csc(/C(C#N)=C\Nc3cc(Cl)ccc3Cl)n2)cc1OC`: the inhibition is 40%.

For the compound `CC12C=CC(O1)C1C(=O)N(c3ccc([N+](=O)[O-])cc3)C(=O)C12` (stereo unspecified), the inhibition was 11%.

With `O=C(N/N=C/c1ccc(/C=N/NC(=O)c2cccc(I)c2)cc1)c1cccc(I)c1`, the inhibition is 53% (active).

As to `CCC(C(=O)Nc1nc(-c2ccccc2)c(C)s1)c1ccccc1` (stereo unspecified), the inhibition was 10%.

Take `COc1ccc(NC(=O)CSc2nc3ccc(N4C(=O)c5ccccc5C4=O)cc3s2)cc1`: the inhibition was 56% (active).

With `CC1=C(C(=O)OCC2CCCCC2)C(c2ccccc2F)NC(=O)N1` (stereo unspecified), the inhibition was 17%.

On to `COc1ccc(C(=O)Nc2ccc3oc(-c4ccccc4)nc3c2)cc1Cl`, for which the inhibition is 4%.

As to `Cc1cc(C)c(C#N)c(SCC(=O)c2ccc(O)c(O)c2)n1`, the inhibition is 70% (active).

Consider `CC(=O)N(C)c1ccc(NC(=O)/C=C/c2ccccc2)cc1`, for which the inhibition is 9%.

In the case of `CCc1cccc(C)c1NC(=O)/C(C#N)=C/c1ccccc1`, the inhibition was 4%.

For the compound `COc1ccc(C(=O)Nc2ccc(Cc3ccc(NC(=O)c4ccc(OC)cc4)cc3)cc2)cc1`, the inhibition was 52% (active).

Consider `CC1=NN(c2ccccc2)C(=O)C1C(c1ccccc1)C(C#N)C#N` (stereo unspecified), for which the inhibition is 54% (active).

Take `COc1cc(/C=C2/SC(=S)NC2=O)cc(Cl)c1OS(=O)(=O)c1ccc(C)cc1`: the inhibition is 54% (active).

With `Cc1cccc(OCCn2cc(C=C3C(=O)NC(=S)NC3=O)c3ccccc32)c1`, the inhibition was 7%.

In the case of `COc1ccc(C2C3=C(CC(C)(C)CC3=O)Nc3ccccc3N2C(=O)CC(C)C)cc1` (stereo unspecified), the inhibition was 3%.

In the case of `C#CCOc1ccc(/C=C2/C(=O)NC(=O)N(c3ccccc3F)C2=O)cc1`, the inhibition was 0%.

Turning to `O=C1NC(=S)NC(=O)C1=Cc1cc(Br)ccc1OCc1cccc2ccccc12`, the inhibition is 32%.

`COC(=O)C1=C(C(=O)OC)SC2(S1)C(c1ccccc1)=CSC(C(=O)OC)=C2C(=O)OC`: the inhibition was 54% (active).

With `Cc1ccc(C(=O)NC(=S)Nc2cc(Cl)cc(Cl)c2)cc1`, the inhibition is 14%.

In the case of `Cc1cccc(C=Nn2c(-c3ccccc3)n[nH]c2=S)c1`, the inhibition was 22%.

In the case of `Cc1ccc(C)n1-c1ccc(CC(=O)O)cc1`, the inhibition was 47%.

Take `CC(=O)Nc1ccc(NC(=O)c2cccc3ccccc23)cc1`: the inhibition is 32%.

Turning to `O=C(Nc1ccc(-c2nc3ccccc3[nH]2)cc1)c1cc2ccccc2o1`, the inhibition was 51% (active).

In the case of `O=C(Cc1ccccc1)Nc1ccc2oc(-c3cccc(Cl)c3)nc2c1`, the inhibition is 6%.

In the case of `Cc1ccc(/C=N/NC(=O)c2ccc(F)cc2)s1`, the inhibition is 7%.

Take `N#C/C(=C/c1ccccc1OS(=O)(=O)c1ccccc1)c1ccc([N+](=O)[O-])cc1`: the inhibition was 16%.

Turning to `O=C(COc1ccc([N+](=O)[O-])cc1)Nc1ccc2oc(-c3ccccc3Cl)nc2c1`, the inhibition was 53% (active).

Turning to `COc1cccc(-c2nc(-c3cccc([N+](=O)[O-])c3)no2)c1`, the inhibition was 5%.

As for `Cc1nc2sccn2c1-c1csc(Nc2ccc(O)cc2)n1`, the inhibition is 12%.

As for `O=C(Nc1nnc(Cc2ccc(Cl)cc2Cl)s1)Nc1ccc(Cl)cc1Cl`, the inhibition is 66% (active).

Consider `COc1ccc(C(=O)Nc2ccc(NC(=O)c3ccc(Br)cc3)cc2)cc1[N+](=O)[O-]`, for which the inhibition was 59% (active).

For `CCOc1cc(C(=S)N2CCC(C)CC2)ccc1O`, the inhibition is 50% (active).

With `COc1cc(CN2CCN(Cc3ccc(OC)c(OC)c3OC)CC2)cc(OC)c1OC`, the inhibition was 4%.

For `Cc1nc(SCC(=O)c2ccc(O)c(O)c2)n[nH]1`, the inhibition was 42%.

With `NC(=O)c1ccccc1NC(=O)c1cccc([N+](=O)[O-])c1`, the inhibition was 7%.

In the case of `Cc1cc(C)c2oc(-c3ccc(NC(=O)/C=C/c4cccc([N+](=O)[O-])c4)cc3)nc2c1`, the inhibition was 16%.

`CC1CC(N(C(=O)c2ccc(Cl)cc2)c2ccccc2)c2ccccc2N1` (stereo unspecified): the inhibition was 10%.

For `Cc1ccc(NC(=O)c2ccc3c(c2)C(=O)N(c2ccc([N+](=O)[O-])cc2)C3=O)cc1`, the inhibition was 17%.

On to `CCOC(=O)c1ccc(N2C(=N)S/C(=C\c3ccc(N4CCOCC4)cc3)C2=O)cc1`, for which the inhibition was 15%.

Regarding `COc1ccc(S(=O)(=O)N(CCc2ccccc2)CC(=O)NCC2CCCO2)cc1` (stereo unspecified), the inhibition was 2%.

In the case of `COc1ccccc1CC(=O)Nc1cc(C)ccn1`, the inhibition is 53% (active).

Turning to `O=C(/C=C/c1cccs1)c1ccc(C(=O)/C=C/c2cccs2)cc1`, the inhibition was 13%.

For `O=[N+]([O-])c1ccc(C2Nc3c(cccc3[N+](=O)[O-])C3C=CCC32)cc1` (stereo unspecified), the inhibition is 35%.

Turning to `Cc1ccc(C(=O)NNC(=S)NC(C)(C)C)cc1`, the inhibition was 6%.

Take `Cc1ccc2nc(-c3ccc(NC(=S)NC(=O)c4ccccc4Cl)cc3)sc2c1`: the inhibition is 8%.

For the compound `CCOc1ccc(C(=O)NCc2ccco2)cc1OCC`, the inhibition was 50% (active).

Consider `O=C(N/N=C/c1ccc(Cl)c([N+](=O)[O-])c1)c1ccc(O)c(O)c1`, for which the inhibition was 53% (active).

With `Fc1ccc(/C=N/c2ncn[nH]2)cc1`, the inhibition was 6%.

For `CCN1C(=O)/C(=C\c2cc(OC)ccc2O)SC1=S`, the inhibition was 24%.

Turning to `Nc1c(S(=O)(=O)O)cc(S(=O)(=O)O)c2cccc(O)c12`, the inhibition is 23%.

For the compound `O=C(c1ccccc1)N1N=C(c2ccccc2)CC1(O)C(F)(F)F` (stereo unspecified), the inhibition was 9%.

Turning to `O=C(NCCO)C(=O)Nc1ccccc1`, the inhibition was 0%.

`CCOC(=O)C1=C(c2ccccc2)S/C(=C2/C(=S)C(C)(C)N(C(C)=O)c3ccc(C)cc32)S1`: the inhibition is 24%.

As for `COc1ccc(Br)cc1/C=C1/SC(N2CCCCC2)=NC1=O`, the inhibition was 14%.

With `O=C(N/N=C/c1cc(Cl)cc([N+](=O)[O-])c1O)/C(=C/C=C/c1ccccc1)NC(=O)c1ccccc1`, the inhibition was 19%.
